# How the values were obtained:
# Experiment in all cases: PBM binding z-score (relative to random genomic background probes); higher = stronger binding; sequences stand for … in GC…GCGATTGACAGCGTAGAATGAAGG
# [1] = test system: PPARg:RXRa DBDmut IVT, anti-RXR (DBD mutation: RXRa K156A/R161A, NR concentration 270 nM, RXRa partner concentration 90 nM)
# Procedure, shortened: (§1)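 Custom Agilent 4×180K protein-binding microarrays carried double-stranded probes, each with a 34-nt variable region. These regions held direct-repeat seeds, single-nucleotide variants, half-site ablations and random human genomic background sequences. Ligand-free nuclear receptor dimers were incubated on the arrays for 1 h, antibodies against each partner (one per run) detected binding, and scanned fluorescence was regression-normalized. Binding z-scores take the random background probes as reference.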
# [2] = test system: PPARg:RXRa IVT, anti-PPARg (NR concentration 270 nM, RXRa partner concentration 90 nM)
# Procedure, shortened: as §1
# [3] = test system: PPARg DBDmut:RXRa IVT, anti-PPARg (DBD mutation: PPARg1 K132A/R137A, NR concentration 270 nM, RXRa partner concentration 90 nM)
# Procedure, shortened: as §1
# [4] = test system: PPARg DBDmut IVT, anti-PPARg (DBD mutation: PPARg1 K132A/R137A, NR concentration 270 nM)
# Procedure, shortened: as §1
# [5] = test system: PPARg homodimer (NR concentration 180 nM)
# Procedure, shortened: as §1
# [6] = test system: PXR:RXRa (NR concentration 270 nM, RXRa partner concentration 90 nM)
# Procedure, shortened: as §1
# [7] = test system: PXR homodimer (NR concentration 270 nM)
# Procedure, shortened: as §1
# [8] = test system: RARa:RXR (NR concentration 270 nM, RXRa partner concentration 90 nM)
# Procedure, shortened: as §1
# [9] = test system: RARa homodimer (NR concentration 270 nM)
# Procedure, shortened: as §1
# [10] = test system: RARb:RXRa (NR concentration 270 nM, RXRa partner concentration 90 nM)
# Procedure, shortened: as §1
Sequence,PBM binding z-score [1],PBM binding z-score [2],PBM binding z-score [3],PBM binding z-score [4],PBM binding z-score [5],PBM binding z-score [6],PBM binding z-score [7],PBM binding z-score [8],PBM binding z-score [9],PBM binding z-score [10]
GCGACTGGGGCAAAGCAGCTTACCATAAGGTTGG,4.53,3.13,-0.355,-0.462,-0.569,-0.681,-0.894,-0.835,-1.36,0.456
CCGAGTAGGTTATGGGGCACTCAGGCAACGGTGA,3.14,3.7,-0.555,-0.9,0.446,-0.0743,-0.0972,0.214,-0.134,1.15
TCTAGTTGGTCACGGAGATCACACACGACGGGTA,2.55,2.3,0.815,0.952,0.853,0.363,0.241,0.735,0.576,1.57
CGTCAAAGTTCACGGTAACGTAACAGAAAGCAGC,0.827,2.31,0.983,0.91,2.72,4.93,2.72,4.67,1.67,5.25
TCTTGTATATCAATAGAGGTTAAGAAAGTGCGCT,1.98,1.05,0.574,1.14,0.383,3,0.496,1.54,0.672,0.997
TCTGCTAGGTCAACGATGGTCAGCAAATCTGCTA,3.85,4.18,0.827,0.166,0.381,1.47,-0.599,2.12,-0.686,4.26
CCGACTGGGGCATAAGGTTGCCATAAGCCAGCCC,2.51,2.07,-0.622,-1.53,-0.22,-0.532,-0.499,0.0769,-0.329,0.569
CCGACTGGGGCAGGAAGGTTACCATACCATCCGG,1.39,2.05,-0.739,-1.79,0.462,-0.00877,-0.202,0.286,-0.388,0.913
CGTCCAAGGTCATAGGAGGTAAGTGAAGACAGAT,2.54,3.38,0.738,0.602,2.39,4.29,1.22,3.98,1.57,4.88
AATACAGTGTCACTAGGCCAGAGTAGGTACGAAT,1.71,3.04,0.806,0.257,0.169,-0.342,-0.144,-0.182,-0.0529,1.06
AGAATAAGGTTATACGTAGATCAGGGAAGAAAGT,2.81,1.19,1.32,1.1,0.729,1.03,0.578,1.66,0.976,1.64
TAGCCTAGGTCATGGGCCAATATACCACGCGAAC,1.34,3.16,0.749,-0.176,1.44,1.86,-0.28,2.92,0.353,3.77
TCTGCTAGGTCAGTTGGTCAGCTGACGAGCTGCC,2.95,3.18,1.59,1.47,0.336,0.0252,-1.5,0.0768,-1.43,3.42
GCAGACAGGTGAAACGCAGGTTACTCAGGGTGGC,1.13,0.617,-0.717,-0.933,-0.435,0.076,-0.507,0.833,-0.748,1.02
ACTATTAGTTGAGACGAGGGCAAGCGATAGGTTG,0.296,0.365,0.712,0.625,0.663,1.05,0.306,0.73,0.56,0.659
CCTGCTGGGCCAAAGGTCATTGATTCCAATGCTC,1.56,4.42,-0.0348,0.037,3.9,5.43,1.15,6.18,0.602,4.63
TCTCGGAGGACAAGAAAGGTCAGAGCTCGACATC,1.37,0.954,-0.439,-0.79,2.62,3.55,0.191,4.02,0.689,4
ATATCTAGGTTACATCCGGGTCATTCAGGCTATG,7.39,7.41,3.31,3.16,2.49,3.62,3.73,3.4,1.99,2.63
ATCTCTAGGTAAAAGCTCAGTGAATCCCGAGGAT,2.43,1.66,0.208,0.808,-0.0545,-0.626,-0.475,-0.548,0.418,-0.0301
AGTCCAAGTTCATCTAGGTAACGTAAGATATGCT,0.673,2.16,1.06,0.824,1.01,3.95,5.64,1.67,0.0751,3.3
GCTATTAGTTGAAAGGGCCACCGAATGATTCTCG,0.635,-0.116,0.0939,-0.248,0.586,-0.34,-0.184,-0.0438,0.309,1.02
CGTCCAAGGTCGATGCTAGGTCAGTGAAAGCATT,0.324,0.816,-0.113,-0.767,1.54,2.04,0.704,2.49,-0.458,2.92
TCTTGTAGATCAACAGGAGGTTAGGAAAGATCGA,1.53,0.599,0.272,0.48,-0.426,0.183,-0.275,0.125,0.162,0.117
CCGACTGGGGCATAGGGTTACCATAAGCCAGCCC,2.48,3.41,-0.334,-1.39,0.589,0.141,-0.597,0.817,-1.05,1.25

# — the supplement of paper PMC6555819
